About 2,000 (36%) of roughly 5,500 compounds were called active. Another 18% or so got no clear call; they are omitted. Cut-off read from the data, not from the text of the source: active = normalized growth mostly below about 0.91 (no sharp cut-off); inconclusive = no clear call, values can overlap the other calls; inactive = mostly above about 0.92. Some of the results follow.
Experiment: chemical genetic growth profiling, strain panel (AID 1159580);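 note: tested at 20 µM; growth read once vehicle control cultures reached saturation at 30 °C; 1 = growth at the plate median or of vehicle wells; lower values mean less growth of the strain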
Conditions: growth OD

Measured: normalized growth

COc1ccc(-c2oc3c(CC=C(C)C)c(O[C@@H]4O[C@H](CO)[C@@H](O)[C@H](O)[C@H]4O)cc(O)c3c(=O)c2O[C@@H]2O[C@@H](C)[C@H](O)[C@@H](O)[C@H]2O)cc1
inactive: S. cerevisiae deletion strains, locus YJR066W, strain TOR1, stronger effect = lower value 0.949 | S. cerevisiae deletion strains, locus YKL009W, strain mrt4, stronger effect = lower value 0.963 | S. cerevisiae deletion strains, locus YKL068W, stronger effect = lower value 0.986 | S. cerevisiae deletion strains, locus YKL085W, strain MDH1 (second series), stronger effect = lower value 0.975 | S. cerevisiae deletion strains, locus YKL085W, strain MDH1, stronger effect = lower value 0.975 | S. cerevisiae deletion strains, locus YKL160W, strain elf1, stronger effect = lower value 1 | S. cerevisiae deletion strains, locus YKL190W, strain CNB1, stronger effect = lower value 1.02 | S. cerevisiae deletion strains, locus YKR001C, strain vps1, stronger effect = lower value 0.993 | S. cerevisiae deletion strains, locus YKR026C, strain gcn3, stronger effect = lower value 1.04 | S. cerevisiae deletion strains, locus YKR091W, strain srl3, stronger effect = lower value 1.03 | S. cerevisiae deletion strains, locus YLL001W, strain dnm1, stronger effect = lower value 1.01 | S. cerevisiae deletion strains, locus YLL026W, stronger effect = lower value 1.04 | S. cerevisiae deletion strains, locus YLL041C, strain sdh2, stronger effect = lower value 1.04 | S. cerevisiae deletion strains, locus YLR027C, strain aat2, stronger effect = lower value 1.03 | S. cerevisiae deletion strains, locus YLR039C, strain RIC1, stronger effect = lower value 1.01 | S. cerevisiae deletion strains, locus YLR058C, strain SHM2, stronger effect = lower value 0.988 | S. cerevisiae deletion strains, locus YLR102C, strain apc9, stronger effect = lower value 0.974 | S. cerevisiae deletion strains, locus YLR113W, strain HOG1, stronger effect = lower value 1.04 | S. cerevisiae deletion strains, locus YLR221C, strain rsa3, stronger effect = lower value 1.04 | S. cerevisiae deletion strains, locus YLR258W, strain gsy2, stronger effect = lower value 1.01 | S. cerevisiae deletion strains, locus YLR262C, strain YPT6 (second series), stronger effect = lower value 1.05 | S. cerevisiae deletion strains, locus YLR262C, strain YPT6, stronger effect = lower value 0.971 | S. cerevisiae deletion strains, locus YLR268W, strain sec22, stronger effect = lower value 0.969 | S. cerevisiae deletion strains, locus YLR320W, strain mms22, stronger effect = lower value 1.04 | S. cerevisiae deletion strains, locus YLR330W, strain CHS5, stronger effect = lower value 1.01 | S. cerevisiae deletion strains, locus YLR342W, strain FKS1 (second series), stronger effect = lower value 1.06 | S. cerevisiae deletion strains, locus YLR342W, strain FKS1, stronger effect = lower value 1.04 | S. cerevisiae deletion strains, locus YLR357W, strain rsc2, stronger effect = lower value 1.02 | S. cerevisiae deletion strains, locus YLR370C, strain arc18, stronger effect = lower value 1.02 | S. cerevisiae deletion strains, locus YLR371W, strain rom2, stronger effect = lower value 0.965 | S. cerevisiae deletion strains, locus YLR384C, strain iki3, stronger effect = lower value 1.01 | S. cerevisiae deletion strains, locus YLR418C, strain cdc73, stronger effect = lower value 0.998 | S. cerevisiae deletion strains, locus YML016C, strain PPZ1, stronger effect = lower value 1 | S. cerevisiae deletion strains, locus YML032C, strain rad52, stronger effect = lower value 1 | S. cerevisiae deletion strains, locus YML120C, strain ndi1, stronger effect = lower value 1.02 | S. cerevisiae deletion strains, locus YML124C, strain tub3, stronger effect = lower value 0.975 | S. cerevisiae deletion strains, locus YMR058W, strain fet3, stronger effect = lower value 1.04 | S. cerevisiae deletion strains, locus YMR078C, strain ctf18, stronger effect = lower value 0.977 | S. cerevisiae deletion strains, locus YMR125W, strain sto1, stronger effect = lower value 1.04 | S. cerevisiae deletion strains, locus YMR129W, stronger effect = lower value 1.04 | S. cerevisiae deletion strains, locus YMR205C, strain PFK2, stronger effect = lower value 1.04 | S. cerevisiae deletion strains, locus YMR223W, strain ubp8, stronger effect = lower value 0.979 | S. cerevisiae deletion strains, locus YMR231W, strain pep5, stronger effect = lower value 1 | S. cerevisiae deletion strains, locus YMR263W, strain SAP30, stronger effect = lower value 1 | S. cerevisiae deletion strains, locus YMR307W, strain GAS1, stronger effect = lower value 1.15 | S. cerevisiae deletion strains, locus YNL067W, strain RPL9B, stronger effect = lower value 0.963 | S. cerevisiae deletion strains, locus YNL071W, strain lat1, stronger effect = lower value 1.03 | S. cerevisiae deletion strains, locus YNL128W, strain TEP1, stronger effect = lower value 0.974 | S. cerevisiae deletion strains, locus YNL183C, strain NPR1, stronger effect = lower value 0.952 | S. cerevisiae deletion strains, locus YNL209W, strain ssb2, stronger effect = lower value 1.03 | S. cerevisiae deletion strains, locus YNL233W, strain BNI4, stronger effect = lower value 0.99 | S. cerevisiae deletion strains, locus YNL248C, strain rpa49, stronger effect = lower value 1.04 | S. cerevisiae deletion strains, locus YNL250W, strain rad50, stronger effect = lower value 0.93 | S. cerevisiae deletion strains, locus YNL271C, strain bni1, stronger effect = lower value 0.965 | S. cerevisiae deletion strains, locus YNL298W, strain CLA4, stronger effect = lower value 0.981 | S. cerevisiae deletion strains, locus YNL307C, strain MCK1, stronger effect = lower value 0.979 | S. cerevisiae deletion strains, locus YNL322C, strain KRE1 (second series), stronger effect = lower value 1.03 | S. cerevisiae deletion strains, locus YNR049C, strain mso1, stronger effect = lower value 1.03 | S. cerevisiae deletion strains, locus YNR052C, strain pop2, stronger effect = lower value 0.984 | S. cerevisiae deletion strains, locus YOL012C, strain htz1 0.851 | S. cerevisiae deletion strains, locus YOL147C, strain pex11, stronger effect = lower value 0.989 | S. cerevisiae deletion strains, locus YOR001W, strain rrp6, stronger effect = lower value 1.05 | S. cerevisiae deletion strains, locus YOR061W, strain CKA2, stronger effect = lower value 0.992 | S. cerevisiae deletion strains, locus YOR069W, strain VPS5, stronger effect = lower value 0.999 | S. cerevisiae deletion strains, locus YOR070C, strain gyp1, stronger effect = lower value 1.01 | S. cerevisiae deletion strains, locus YOR080W, strain dia2, stronger effect = lower value 1.04 | S. cerevisiae deletion strains, locus YOR083W, strain WHI5, stronger effect = lower value 0.988 | S. cerevisiae deletion strains, locus YOR106W, strain vam3, stronger effect = lower value 0.989 | S. cerevisiae deletion strains, locus YOR136W, strain idh2, stronger effect = lower value 0.985 | S. cerevisiae deletion strains, locus YOR144C, strain elg1, stronger effect = lower value 1 | S. cerevisiae deletion strains, locus YOR184W, strain ser1, stronger effect = lower value 0.984 | S. cerevisiae deletion strains, locus YOR231W, strain MKK1, stronger effect = lower value 1.02 | S. cerevisiae deletion strains, locus YOR265W, strain rbl2, stronger effect = lower value 1.02 | S. cerevisiae deletion strains, locus YOR270C, strain vph1, stronger effect = lower value 0.999 | S. cerevisiae deletion strains, locus YOR290C, strain snf2, stronger effect = lower value 0.981 | S. cerevisiae deletion strains, locus YOR316C, strain cot1, stronger effect = lower value 0.976 | S. cerevisiae deletion strains, locus YPL051W, strain arl3, stronger effect = lower value 1.02 | S. cerevisiae deletion strains, locus YPL055C, strain LGE1, stronger effect = lower value 1 | S. cerevisiae deletion strains, locus YPL078C, strain atp4, stronger effect = lower value 0.986 | S. cerevisiae deletion strains, locus YPL106C, strain sse1, stronger effect = lower value 1.04 | S. cerevisiae deletion strains, locus YPL240C, strain hsp82, stronger effect = lower value 1.02 | S. cerevisiae deletion strains, locus YPL241C, strain CIN2, stronger effect = lower value 0.99 | S. cerevisiae deletion strains, locus YPL256C, strain CLN2, stronger effect = lower value 1 | S. cerevisiae deletion strains, locus YPR119W, strain clb2, stronger effect = lower value 0.98 | S. cerevisiae deletion strains, locus YPR141C, strain kar3, stronger effect = lower value 0.968 | S. cerevisiae deletion strains, locus YPR163C, strain tif3, stronger effect = lower value 0.978 | S. cerevisiae deletion strains, locus YPR167C, strain met16, stronger effect = lower value 0.983 | S. cerevisiae deletion strains, strain wtn01, stronger effect = lower value 0.986 | S. cerevisiae strains, strain wild type, stronger effect = lower value 1.01

Reference: PubChem BioAssay AID1159580 (chemical genetic matrix, 2015)
